# Bioassay records as filed in PubChem.
# VDR inh: Inhibitors of the vitamin D receptor (VDR): qHTS; AID 504847, 2011; Potency, µM, without a hit: max response, negative = inhibition, usual class: inhibitors; VDR-SRC2-3 peptide fluorescence polarization, 2 h; hit rate 0.93% among 400,000; further: potency means the concentration at half of the fitted maximal effect
#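 Fluorescence polarization assay measuring small-molecule disruption of VDR binding to the coregulator peptide SRC2-3. Compounds were pin-transferred (23 nl) into the reagent mix and incubated 2 h at room temperature before reading.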
# PLK1 PBD inh: qHTS for Inhibitors of PLK1-PDB (polo-like kinase 1 - polo-box domain): Primary Screen | Serine/threonine-protein kinase PLK1 (Homo sapiens), P53350 | Plk1 PBD binding of FITC phosphopeptide, fluorescence polarization | Potency, µM, without a hit: max response, negative = inhibition, usual class: inhibitors | hit rate 2.8% among 360,000 | AID 720504, 2013; further: potency means the concentration at half of the fitted maximal effect; series mostly up to about 57 µM; nearly all actives have a fitted effect of over 65% in size
# Target sequence (P53350 whole entry, looked up, the tested form may be a part): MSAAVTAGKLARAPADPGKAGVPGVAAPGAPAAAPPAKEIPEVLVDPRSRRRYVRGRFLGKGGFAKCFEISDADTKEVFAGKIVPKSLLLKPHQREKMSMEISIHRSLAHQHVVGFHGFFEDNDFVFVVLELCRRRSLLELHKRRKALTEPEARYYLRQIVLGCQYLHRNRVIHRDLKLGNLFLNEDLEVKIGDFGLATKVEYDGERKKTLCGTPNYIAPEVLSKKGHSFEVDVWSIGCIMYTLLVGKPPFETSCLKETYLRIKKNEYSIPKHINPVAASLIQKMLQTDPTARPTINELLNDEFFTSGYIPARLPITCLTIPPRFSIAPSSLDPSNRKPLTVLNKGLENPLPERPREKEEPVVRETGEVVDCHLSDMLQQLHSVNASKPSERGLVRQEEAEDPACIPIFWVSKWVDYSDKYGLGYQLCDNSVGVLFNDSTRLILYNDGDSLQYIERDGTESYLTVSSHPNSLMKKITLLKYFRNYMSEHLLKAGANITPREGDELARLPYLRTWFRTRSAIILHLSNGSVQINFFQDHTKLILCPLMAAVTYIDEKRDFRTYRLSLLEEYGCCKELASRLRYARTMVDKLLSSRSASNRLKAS
# Sfp inh: qHTS Assay for Inhibitors of Bacillus subtilis Sfp phosphopantetheinyl transferase (PPTase). Potency, µM, for the others: largest response in the series, negative = inhibition, most hits filed as inhibitors. Biochemical Sfp PPTase activity, qHTS. hit rate 3.5% among 310,000. AID 1490, 2009;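 further: the enzyme is Sfp with the accession as filed and its product quenches rhodamine fluorescence; potency means the concentration at half of the fitted maximal effect; 0% = enzyme reaction without inhibitor and -100% = no enzyme wells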
#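 Reaction rates are the 30-min fluorescence difference (ex 525, em 598 nm) in wells containing 15 nM Sfp, 5 uM rhodamine-CoA and 12.5 uM BHQ-2-YbbR at pH 7.6 with 10 mM MgCl2.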
# CCT chaperon mod: High-Throughput Screening for Modulators of Cytosolic Chaperonin Activity; purified chaperonin ATPase assay, HTRF ADP detection, 30 min; hit rate 0.3% among 360,000; AID 651819, 2012; activity change, % (test concentration not listed), hits read low; in the data active means activity change below about -30%
#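 Enzyme 40 or 20 nM (batch-dependent) in Tris pH 7.4/KCl/MgCl2/DTT; cpd 76 uM single point; ATP 10 uM; 30 min 37 °C; Transcreener ADP HTRF detection, 30 min RT; ratio 665/615.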
# G9a inh: qHTS Assay for Inhibitors of Histone Lysine Methyltransferase G9a. G9a H3K9 monomethylation, AlphaScreen, 2 h. hit rate 8.8% among 350,000. Potency, µM (top dose mostly 102 µM), for the others: at the top dose activity, negative = inhibition, actives largely listed as inhibitors; further: potency means the concentration at half of the fitted maximal effect; nearly all actives have a fitted effect of over 75% in size
#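 Signal arises when biotinylated H3K9 peptide, once monomethylated, bridges streptavidin donor and antibody-captured acceptor beads. Enzyme at 20 nM was preincubated 15 min with test compounds; peptide 500 nM and SAM 20 uM then reacted for 2 h.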
# Mm-Cpn inhibitor: Inhibitors of TCP-1 ring complex (TRiC) of Methanococcus maripaludis (MmCpn): qHTS; Chaperonin Mm-Cpn (Methanococcus maripaludis); purified Mm-Cpn ATPase, ADP Transcreener TR-FRET; Potency, µM (highest dose often 76.9 µM), without a hit: top-dose activity, negative = inhibition, most hits filed as inhibitors; hit rate 0.031% among 330,000; AID 504842, 2011; further: potency means the concentration at half of the fitted maximal effect; nearly all actives have a fitted effect of over 80% in size
#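 Quantitative HTS used 25 nM Mm-CPN and 10 uM ATP in magnesium/KCl Tris buffer, pH 7.4, with 1 mM DTT. Hydrolysis ran 30 min at 37°C; ADP was read by HTRF.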
# An asterisk follows results filed as active; ? = inconclusive; · = no result shown; ! = not confirmed by another sample; [ ] = dose if it differs, or a comment. Shown are actives, neighbours in structure and some others; about 10% of the full set was active somewhere. Unless noted, the call rests on the fitted dose curve; in most records, active means well fitted curve in the direction sought with a large enough effect; inconclusive means small, poorly fitted or top-dose-only effect, or another doubt; inactive means no such curve, though single readings can be large; an effect the other way counts as inactive or inconclusive. Unless noted, on the % scale 0 is the no-effect control and ±100 the full control effect.
SMILES,VDR inh,PLK1 PBD inh,Sfp inh,CCT chaperon mod,G9a inh,Mm-Cpn inhibitor
Cc1oc2ncnc(N3CCCCC3)c2c1C(=O)Nc1cccc(Cl)c1C,2%,·,·,·,-4%[59 µM],·
CC(=O)NC1Sc2ccccc2N=C1c1ccccc1 (configuration not stated),79µM*,19µM*,16µM*,-2,?,-1%
Cc1c(NC(=O)C(F)(F)F)ccc2nc3c(=O)n(C)c(=O)n(C)c3nc12,-3%,·,·,·,-36%[59 µM],·
COc1ccc(-n2ccn(Cc3ccc(C)cc3)c(=O)c2=O)cc1OC,0%,·,·,·,-45%[59 µM],·
CCOC(=O)c1[nH]cnc1C(=O)Nc1ccc(F)cc1,-7%,1%,17%,0,45µM*,-1%
CCCC(=O)Nc1cc(C)c(NC(=O)c2ccccn2)cn1,-9%,?,?,-1,7.9µM*,2%
Cc1cc2nc(C)c(=O)n(C)c2cc1C,?,13µM*,0%,1,7%[59 µM],-2%
O=C(O)c1nn(-c2cccc(Cl)c2)c(=O)cc1O,-11%,-5%,-17%,1,·,0%
O=C(Nc1ccc(NC(=S)NC(=O)c2cccs2)cc1)c1ccccc1,-13%,-4%,4%,0,5%[59 µM],-2%
CCc1ccc(NC(=O)C2CCCN2S(=O)(=O)c2cccc3nsnc23)cc1 (configuration not stated),-3%,·,·,·,-7%[59 µM],·
COc1ccc(CCNC(=O)c2ccc(Cn3c(SCc4ccccc4)nc4cccnc43)cc2)cc1,8%,·,·,·,-30%[59 µM],·
O=C(COC(=O)c1cccc(S(=O)(=O)N2CCN(c3ccccc3)CC2)c1)NCc1ccco1,7%,-22%,-19%,2,45µM*,-7%
O=c1c2ccccc2sc2ccccc12,6%,-4%,·,-35*,·,·
O=C(N/C=C/c1ccco1)OCc1ccccc1,-27%,-1%,-13%,1,50µM*,0%
Cc1c(-c2nsc(NC(=O)c3ccc(Cl)cc3)n2)nnn1-c1ccc(C(C)C)cc1,10%,·,·,·,3%[59 µM],·
O=C(Nc1ccccc1[N+](=O)[O-])c1csnn1,-3%,·,·,·,?,·
N#CC1=C(N)Oc2c(oc(CO)cc2=O)C1c1cccs1 (configuration not stated),4%,-5%,1%,-1,45µM*,-4%
CC#CC(C)C(OCOC)C(CC(C)Cc1cc(Br)cc(OCc2ccccc2)c1OC)OC (configuration not stated),·,·,-1%,·,·,·
Cc1ccc(C)c(SCC(=O)Nc2cc(C)nn2-c2ccc(F)cc2)c1,·,·,22%,·,11µM*,3%
Cc1ccc(NC(=S)Nn2cnnc2)c(C)c1,·,·,40µM*,·,10µM*,-2%
Cc1c(-c2ccc(Cl)cc2)c(=O)oc2c(CN3CCN(CCO)CC3)c(O)ccc12,14%,·,·,·,21%[59 µM],·
Cc1cccc(Cn2c(=O)n(CCC(=O)NCc3ccc4c(c3)OCO4)c(=O)c3sccc32)c1,-4%,·,·,·,4%[59 µM],·
Cc1ccc(C2C(C(=O)c3cc4ccccc4o3)=C(O)C(=O)N2CCN2CCOCC2)o1 (configuration not stated),1%,-24%,50µM*,1,?,-3%
COc1ccc(CNC(=O)C2CCN(S(=O)(=O)c3ccc4c(c3)CCCN4C(C)=O)CC2)cc1,5%,·,·,·,8%[59 µM],·
CCc1nnc(NS(=O)(=O)c2ccc(NC(=S)NC(=O)/C=C/c3ccc(OC)cc3)cc2)s1,1%,27µM*,79µM*,2,50µM*,1%
SMILES,VDR inh,PLK1 PBD inh,Sfp inh,CCT chaperon mod,G9a inh,Mm-Cpn inhibitor
CC1(NC(=O)CCc2nc3sc4c(c3c(=O)[nH]2)CCCC4)CCS(=O)(=O)C1 (configuration not stated),16%,-25%,·,-1,50µM*,-3%
CSc1nc2c(cc1C#N)CCCCC2,?,-5%,3%,-2,-6%[59 µM],1%
Cc1sc2ncn(CC(=O)N(C)c3ccc(C(C)C)cc3)c(=O)c2c1S(=O)(=O)N1CCC(C)CC1,-18%,·,·,·,-32%[59 µM],·
O=C(c1c[nH]c(C(=O)C(Cl)(Cl)Cl)c1)c1ccccc1F,4%,-24%,1%,-3,-17%,1%
Cc1ccccc1C(=O)Nc1ccccc1-c1nnn(CC(=O)Nc2ccc3c(c2)OCCO3)n1,2%,-13%,56µM*,-3,19%[12.7 µM],-2%
O=C(CSc1nnc(-c2cccnc2)o1)Nc1ccc(Cl)cc1,-4%,-13%,-19%,0,-18%,-13%
COc1ccccc1N1CCN(/N=C/C=C/c2ccccc2[N+](=O)[O-])CC1,-19%,6%,-4%,-1,11µM*,1%
COc1ccc(CN2CCN(CC(O)Cn3c4ccccc4c4ccccc43)CC2)cc1 (configuration not stated),17%,-3%,-14%,0,-15%[59 µM],-2%
CN(Cc1ccco1)c1ncncc1-c1ccc2c(c1)OCO2,?,·,?,·,-3%[0.501 µM],·
CC(C)OCCCNC(=O)c1ccc(Br)cc1,9%,-4%,3%,-2,5%,-1%
COc1ccc(NC(=O)COc2ccc(C(=O)OCC(=O)N(C(C)C)C(C)C)cc2OC)cc1,-8%,24µM*,24%,-2,4%,3%
CCN1CCN(c2cc(C)c3cc(NC(=O)/C=C/c4cccc(Cl)c4)ccc3n2)CC1,26%,·,·,·,11µM*,·
Cc1cccc(C(=O)n2c(=S)nc3cc(C)ccn32)c1,-19%,21µM*,8.9µM*,0,7.9µM*,?
COc1cccc2cc(-c3cc(=O)oc4cc(C)c(OCC(C)=O)cc34)oc12,-17%,17µM*,10%,1,22%,2%
COc1ccccc1NC(=O)c1ccccc1S(=O)(=O)c1ccccc1[N+](=O)[O-],-16%,6µM*,0%,-1,?,0%
CCCn1c(SCC(=O)NCC)nc2sc3c(c2c1=O)CCC3,3%,-9%,17%,2,23%,-1%
O=C(Nc1ccccc1)C1C2/C=C\CCCCC21 (configuration not stated),-12%,27µM*,20%,1,-7%,4%
CC(C)NC(=O)N(C)C[C@H]1Oc2c(NC(=O)Cc3ccccc3)cccc2C(=O)N([C@H](C)CO)C[C@@H]1C,?,27µM*,·,-1,·,1%
CCCCN(C)CCn1c(=S)[nH]c2ncccc2c1=O,-16%,-9%,-24%,-1,50µM*,-1%
